Only some compounds are listed: those with a hit (about 3.4% of all), similar ones and a draw of the others.
NCF1 inh – p47phox (human) inhibition; P14598; p47phox/p22phox peptide binding, fluorescence polarization, 2 h; inhibition, % at 24.7 µM; actives 0.53% (n = 220,000);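 also: 0% = p47phox with labelled peptide and 100% = labelled peptide alone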
eIF4E 4G PPI – eIF4E/eIF4G interaction inhibition in translation initiation | P63073+Q04637 | TR-FRET eIF4E-eIF4GI(517-606) binding, 2 h | inhibition, % at 21.7 µM | actives 0.37% (n = 220,000) | AID 782;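 also: 0% = full FRET control wells and 100% = background wells lacking eIF4GI fragment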
Mcl1-Noxa inh – Mcl-1/Noxa interaction inhibition; Q07820; inhibition, % at 21.7 µM; TR-FRET Mcl-1/Noxa peptide binding, 2 h; actives 1.5% (n = 220,000);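 active = compounds that cut the protein-peptide binding signal by more than 50% relative to plate controls in a single-dose test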;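 also: His-tagged Mcl-1 with rhodamine Noxa BH3 peptide and terbium anti-His antibody; 0% = Mcl-1 plus Noxa peptide wells and 100% = peptide-only wells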
Target sequence (Q07820 whole entry, looked up): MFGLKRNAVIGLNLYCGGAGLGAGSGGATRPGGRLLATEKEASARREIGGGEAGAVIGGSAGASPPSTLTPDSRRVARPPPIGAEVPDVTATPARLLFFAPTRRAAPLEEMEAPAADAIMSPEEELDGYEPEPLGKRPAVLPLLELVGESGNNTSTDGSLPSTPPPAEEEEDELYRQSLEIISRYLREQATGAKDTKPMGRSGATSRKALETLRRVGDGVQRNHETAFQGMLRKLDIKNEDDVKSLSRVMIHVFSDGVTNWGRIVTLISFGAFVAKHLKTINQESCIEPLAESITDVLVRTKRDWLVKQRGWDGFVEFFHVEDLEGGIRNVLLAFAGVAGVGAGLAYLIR
Bim-Mcl-1 – human Bim-Mcl-1 interaction inhibition; Q07820; Bead-based flow cytometry, Bim peptide-Mcl-1 binding; inhibition, % at 10 µM; actives 0.1% (n = 190,000); in the data active = inhibition above about 40%;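 also: 0% = no compound tracer wells and 100% = peptide blocker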
Mcl1 Bid PPI – disrupts binding of human Mcl-1 to Bid peptide; Q07820; TR-FRET Mcl-1/Bid-Dy647 peptide binding, 1536-well; inhibition, % at 21.7 µM; actives 0.97% (n = 220,000);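 active = compounds that cut the binding signal by more than half at the single screening dose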;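 also: His-tagged Mcl-1 with europium anti-His antibody binding Bid BH3 peptide; 0% = Mcl-1 plus peptide wells and 100% = peptide-only wells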
14-3-3 Bad PPI – disrupts binding of bovine 14-3-3 zeta to phospho-Bad peptide | TR-FRET 14-3-3zeta/Dy647-pBad peptide displacement, 1 h | inhibition, % at 21.7 µM | actives 0.71% (n = 220,000) | AID 781;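 active = inhibition above about 70%, limit read from the data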;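 also: 0% = full 14-3-3 plus peptide FRET controls and 100% = background without 14-3-3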
Starred values were filed as active, the others as inactive; nt = no result shown; [ ] = another dose, or the depositor's remark.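 The calls were made as follows, unless noted: active = inhibition above about 30% (limit read from the data); inactive = the rest.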

SMILES	NCF1 inh	eIF4E 4G PPI	Mcl1-Noxa inh	Bim-Mcl-1	Mcl1 Bid PPI	14-3-3 Bad PPI
CSc1nc(SCC(=O)O)c2sc3nc(-c4ccccc4)c4c(c3c2n1)CCC4	-8	57*	-77	nt	90*	87*
N#CC(C(=O)Nc1ccc(Cl)cc1)=C1Nc2ccccc2N1	-17	9	51*	1	-2	-9
Cc1ccc(NC(=O)CCC(=O)N/N=C/c2cccs2)cc1C	-12	-4	-4	-7	3	-3
Cc1ccc(NC(=O)c2ccc(F)cc2F)cc1NS(C)(=O)=O	-4	1	-15	nt	-6	2
O=C(Nc1c2ccccc2nc2ccccc12)C(Cl)(Cl)Cl	17	-4	43	3	53*	80*[fluorescence artefact?]
CCOC(=O)c1cc(-c2ccco2)nc2c1c(C)nn2-c1ccccc1	-43	-5	56*	5	14	-15
CN(C)CC1CCCCC1OC(=O)c1ccc(Cl)cc1 (stereo not given)	-5	0	8	-5	14	4
COc1ccc2[nH]c(=O)c(CN(Cc3nnnn3Cc3ccco3)C3CCCCC3)cc2c1	-22	-7	20	-3	-9	0
COc1cc(/C=N/NC(=O)c2ccc(Cn3cc([N+](=O)[O-])cn3)o2)cc(Br)c1O	-15	1	56*	0	-23	-10
Cn1nnnc1SCC1=C(C(=O)O)N2C(=O)C(NC(=O)C3CC3c3ccccc3)C2SC1 (stereo not given)	-7	-3	26	3	-56	-1
Cc1cc(C(=O)NNC(=S)Nc2ccccc2)nn1C	5	0	-13	-5	-64	-19
Cc1nc(NCCOc2ccccc2)sc1C(=O)Nc1ccccc1	-5	-2	27	nt	7	5
CCOc1ccc(NC(=O)CC2SC(=O)N(c3ccccc3)C2=O)cc1 (stereo not given)	-14	-3	-10	-5	-37	-6
O=S(=O)(c1ccc(Cl)cc1)c1ccccn1	-15	-2	22	-2	1	6
CCOc1ccccc1C(=O)NC1CC2CCCC(C1)N2C1CC1 (stereo not given)	6	-3	7	42*	2	-11
COc1ccc2ccccc2c1C1CC(=O)N2CN(C)CSC2=C1C#N (stereo not given)	9	49*[fluorescence artefact?]	38	-6	-17	27
CCOC(=O)CN(c1ccccn1)S(=O)(=O)c1ccc(OC)cc1	-2	1	6	0	0	-2
CC(=O)Nc1cccc(-c2csc(Nc3ncccn3)n2)c1	-11	-4	29	-1	-30	9
O=[N+]([O-])c1ccc2[nH]c3nc4ccccc4nc3c2c1	2	-12	64*	nt	36	44
Cc1nc(Cl)c2c(n1)NC(=O)CO2	-15	3	0	nt	-2	1
CC(OC(=O)C1=COCCO1)C(=O)Nc1cc(S(=O)(=O)N2CCCCC2)ccc1Cl (stereo not given)	4	2	16	-3	-29	0
Cc1nn(CC(=O)Nc2ccc3c(c2)nc2n3CCN(C3CCCCC3)C2)c(=O)c2ccccc12	-2	-5	70*	2	-7	51
CCOC(=O)c1ccc(N/N=C/c2cc(Br)cc([N+](=O)[O-])c2O)cc1	3	0	61*	1	-6	-6
CCCCNC(=O)COC(=O)c1ccc(N(C)C)cc1	0	3	9	0	-13	-2
O=C(N/N=C/c1c[nH]c2ccccc12)c1cc(-c2ccc(-c3ccccc3)cc2)n[nH]1	-55	-11	47	0	52*	54
SMILES	NCF1 inh	eIF4E 4G PPI	Mcl1-Noxa inh	Bim-Mcl-1	Mcl1 Bid PPI	14-3-3 Bad PPI
O=C(/C=C\c1ccc2c(c1)OCO2)CC1(O)C(=O)Nc2ccccc21 (stereo not given)	-17	-5	6	nt	-8	3
Cc1cc(=O)n2[nH]c(-c3ccsc3-n3c(C)ccc3C)cc2n1	-19	7	97*	nt	-87	17
CC(=O)c1sc(N/N=C\c2ccc(Br)cc2)nc1C	-19	1	30	-4	-50	3
CCC(C)(C)NC(=O)C(c1ccncc1)N(C(=O)c1sc(C)nc1C)c1ccc(C)cc1 (stereo not given)	-3	1	-8	-1	-36	-2
Cn1ccnc1C(O)(c1ccccc1)c1nccn1C	48*	2	-2	nt	-12	-3
CC(=O)Nc1nc(CCN2C(=O)c3ccccc3C2=O)cs1	45*	0	6	-2	-16	7
COc1ccc(C2=NOC(C(=O)Nc3cccnc3)C2)cc1OC (stereo not given)	-11	0	21	nt	-21	3
CCOC(=O)c1c(-c2ccco2)csc1NC(=O)CSc1nnc(N)s1	-27	-8	30	0	80*	0
ClC(/C=N/n1cnnc1)=C/c1ccccc1	-4	0	10	nt	-55	3
O=C(CNS(=O)(=O)c1cccs1)NCc1ccccc1	9	-3	4	0	-19	0
CC(NC(=O)c1cc(=O)[nH]c2ccccc12)c1ccccc1 (stereo not given)	4	1	17	-1	-1	-4
Cc1sc2nc(CN3CCN(c4ccc(O)cc4)CC3)[nH]c(=O)c2c1C	4	-7	67*	nt	-36	6
C=CCNC(=S)NS(=O)(=O)c1cccs1	-12	1	8	0	-23	-6
CN(C(=O)c1ccc(C#N)cc1)c1nnc(-c2cnccn2)s1	-4	6	38	nt	86*	43
CN1CCN(C=Nc2nc3ccccc3nc2N2CCCC2)CC1	-7	0	3	2	-28	-6
CN(C)c1ccc(Sc2nnc(NC(=O)Nc3ccc(Cl)cc3Cl)s2)cc1	-43	3	89*	-6	18	16
CN(C)c1ccc(NS(=O)(=O)c2cccc(Cl)c2)cc1	6	18	84*	0	-21	6
Nc1cccc(C2=Nc3cccc4cccc(c34)N2)c1	12	18	74*	-3	35	-8
CCOC(=O)c1c(C)[nH]c2cc(Br)c(O)cc12	-14	-4	22	-2	-26	-10
O=C(O)CS(=O)(=O)CC(=O)O	-11	-1	23	-3	58*	20
CC(=O)Oc1ccc(Cl)cc1/C=C/c1ccc2ccccc2n1	-20	-7	22	-7	97*	0
